For 8 compounds, outcome and AC50 results are on record in PubChem BioAssay (EPA / NIEHS).

What is called AC50 is the concentration at which the activity in the assay is half-maximal.

Values joined by “and” are separate entries in the source; they are usually repeats but may differ in a detail not shown here. Identical values can stand only once. Records with an inconclusive call do not appear. Some structures have more than one record in an assay (separate samples or runs), and their calls can disagree. Active and inactive are the calls of the source. The calls were made as follows, unless noted: active = hit-call score of the fitted dose curve at least 0.9, where 1 is the maximum; inactive = score below 0.9.

Experiment [1] can be described thus: BSK_BT_PBMCCytotoxicity: PBMC Cytotoxicity Assessment in the BioMAP Diversity Plus: BT Assay (AID 2284225).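 Also: PBMC viability measured by Alamar Blue dye reduction fluorescence.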 The note with it: primary human B cells with PBMC. The method, boiled down: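 Primary human co-culture of B cells and PBMC, pre-dosed 1 h then activated with SEB and TSST-1. Cytotoxicity is taken from Alamar Blue dye reduction, added for 6 h at the end of a 90 h incubation.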

Read-out in experiment [2]: Secreted IgG (sIgG), gene 3500
Description: BSK_BT_sIgG: BioMAP Diversity Plus: BT Assay for Secreted IgG (sIgG) Biomarker Activity (AID 2284226). The note with it: primary human B cells with PBMC. The procedure, abridged:
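In this multiplexed co-culture system, ELISA quantifies sIgG 24 h post-treatment. Endpoint analysis uses positive fitting direction, DMSO negative control.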

The nature of experiment [3]: BSK_BT_Bcell_Proliferation: Viability Assessment in the BioMAP Diversity Plus: BT Assay for B cell Proliferation (AID 2284227). The note with it: primary human B cells with PBMC. The method, boiled down: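 Human B cells co-cultured with PBMC were dosed with test chemicals and relative cell number was quantified by SRB staining at 72 h. Cells were fixed in 10% TCA, stained with 0.1% SRB and read at 560 nm. Activity was fitted in the positive direction against DMSO.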

Read-out in experiment [4]: Interleukin 6 (IL6), IL6 (gene 3569)
Description: BSK_BT_xIL6: BioMAP Diversity Plus: BT Assay for Interleukin 6 (IL6) Biomarker Activity (AID 2284228). The note with it: primary human B cells with PBMC. The procedure, abridged: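 Readout: secreted IL-6 via Luminex xMAP multiplex, 24 h post-dosing. System: primary human B cells co-cultured with PBMC. Signal change scored relative to DMSO vehicle, positive fitting direction.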

Read-out in experiment [5]: Interleukin 17A (IL17A), IL17A (gene 3605)
Description: BSK_BT_xIL17A: BioMAP Diversity Plus: BT Assay for Interleukin 17A (IL17A) Biomarker Activity (AID 2284229). To be noted: primary human B cells with PBMC. The procedure, abridged: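 Luminex xMAP readout of secreted IL-17A; human B cell + PBMC co-culture; 24 h post-dose; positive-direction fit vs DMSO negative control.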

Read-out in experiment [6]: Tumor necrosis factor (Homo sapiens) (UniProt P01375)
As to the kind of experiment: BSK_BT_xTNFa: BioMAP Diversity Plus: BT Assay for Tumor necrosis factor alpha (TNF-alpha) Biomarker Activity (AID 2284230). To be noted: primary human B cells with PBMC. The method, boiled down:
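B cells with PBMC in co-culture, dosed and sampled at 24 h; secreted TNF-alpha measured by Luminex xMAP bead assay. Activity fitted in the gain direction against DMSO as negative control and baseline.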

Read-out in experiment [7]: Vascular cell adhesion molecule 1 (VCAM1), VCAM1 (gene 7412)
Description: BSK_MyoF_VCAM1: BioMAP Diversity Plus: MyoF Assay for Vascular cell adhesion molecule 1 (VCAM1) Biomarker Activity (AID 2284231). The note with it: primary human lung fibroblasts. The procedure, abridged:
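MyoF system, lung fibroblasts; 24 h post-dose; VCAM-1 by ELISA; gain-of-signal fit vs DMSO baseline.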

Read-out in experiment [8]: Collagen I, COL1A1 (gene 1277)
As to the kind of experiment: BSK_MyoF_CollagenI: BioMAP Diversity Plus: MyoF Assay for Collagen I Biomarker Activity (AID 2284238). The note with it: primary human lung fibroblasts. The method, boiled down: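 ELISA readout of Collagen I after 24 h chemical treatment of primary human lung fibroblast cultures; gain of signal scored relative to DMSO vehicle baseline.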

Experiment [9] in a line: CCTE_Mundy_HCI_Cortical_Synap_Neur_Matur_SynapseCount: CCTE's Synaptogenesis and Neurite Maturation Assay in rat cortical cells for Synapse Count, Mundy Lab (AID 2284218). The procedure, abridged: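 Endpoint: synapses/neuron by HCI (synaptophysin puncta on MAP2-labelled neurites, Hoechst nuclei). Rat primary cortical cells, AraC DIV 5, dosed DIV 7, fixed DIV 12; DMSO negative control.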

A short description of experiment [10]: CCTE_Mundy_HCI_Cortical_Synap_Neur_Matur_NeuriteCount: CCTE's Synaptogenesis and Neurite Maturation Assay in rat cortical cells for Neurite Count, Mundy Lab (AID 2284222).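 As to outcome: exposure from day 7 to day 12 in vitro with readout at day 12.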 The procedure, abridged:
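Rat primary cortical cells; AraC added at DIV 5, chemicals dosed with media change at DIV 7 through DIV 12. MAP2/synaptophysin/Hoechst immunostaining, high-content imaging of neurite number; fitted relative to DMSO.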

Experiment [11] can be described thus: CCTE_Mundy_HCI_Cortical_Synap_Neur_Matur_CellBodySpotCount: CCTE's Synaptogenesis and Neurite Maturation Assay in rat cortical cells for Cell Body Spot Count, Mundy Lab (AID 2284223). The method, boiled down:
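Read-out: cell body-associated synaptophysin puncta per neuron, imaged after MAP2, synaptophysin and Hoechst staining. Rat cortical cells, AraC DIV 5, chemical dosing DIV 7, fixation DIV 12. Activity fitted in positive direction relative to DMSO baseline.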

Experiment [12] is described as follows: CCTE_Mundy_HCI_hNP1_Pro_ResponderAvgInten: CCTE's Proliferation Assay in human neuroprogenitor cells, Mundy Lab (AID 2284224; active = hit-call score of the fitted dose curve at least 0.9, where 1 is the maximum;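 also: human neural progenitor cells hNP1 derived from WA09 embryonic stem cells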). The procedure, abridged:
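Proliferation read as average intensity of BrdU-positive cells, imaged at 26.25 h post-dosing: chemical exposure started after 40–44 h culture, BrdU during final 4 h, paraformaldehyde fixation. Positive-direction fit relative to DMSO.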

Experiment [13] is described as follows: CCTE_Mundy_HCI_Cortical_NOG_BPCount: CCTE's Neurite Outgrowth Assay in rat cortical cells for Branch Point Count, Mundy Lab (AID 2284237).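 As to AC50: branch points counted about two days after chemical exposure.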 The procedure, abridged: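 Measured 50.33 h after dosing, this morphology endpoint uses rat primary cortical cultures labelled for betaIII-tubulin. Branch points are quantified by high-content imaging, with DMSO as negative control and baseline.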

Experiment [14] can be described thus: CCTE_Mundy_HCI_hN2_NOG_NeuriteLength: CCTE's Neurite Outgrowth Assay in human hN2 cells for Neurite Length, Mundy Lab (AID 2284220; active = hit-call score of the fitted dose curve at least 0.9, where 1 is the maximum). The procedure, abridged: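 Read-out is neurite length from high-content imaging of βIII-tubulin/Alexa Fluor-488-labelled neurons, referenced to DMSO controls.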
The nature of experiment [15]: CCTE_Mundy_HCI_hN2_NOG_NeuronCount: CCTE's Neurite Outgrowth Assay in human hN2 cells for Neuron Count, Mundy Lab (AID 2284221; active = hit-call score of the fitted dose curve at least 0.9, where 1 is the maximum). The method, boiled down:
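Read-out is the number of betaIII-tubulin-positive neurons imaged by automated high-content analysis, with DMSO as negative control.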

Experiment [16] in a line: TAMU_HCS_1.5hr_SingleDonor1434_Cytotoxicity: Cytotoxicity Assessment using High-content Screening (HCS) Fluorescent Imaging for the Texas A&M University (TAMU) 1.5-hr Human Induced Pluripotent Stem Cell (iPSC)-derived Cardiotoxicity Assay (AID 2284234; active = hit-call score of the fitted dose curve at least 0.9, where 1 is the maximum). The procedure, abridged: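 Nuclear counts from Hoechst 33342 imaging define cytotoxicity here, with EC10 (10% cell-count loss relative to DMSO) as point of departure. iPSC cardiomyocytes received 0.2-100 uM test chemical in 0.5% DMSO for 1.5 h at 37 C.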

The nature of experiment [17]: TAMU_PeakParms_SingleDonor1434_QT: Texas A&M University (TAMU) 1.5-hr Human Induced Pluripotent Stem Cell (iPSC)-derived Cardiomyocytes Calcium (Ca+2) Flux Assay for Cardiotoxicity: QT (decay-rise ratio) (AID 2284235; active = hit-call score of the fitted dose curve at least 0.9, where 1 is the maximum). The procedure, abridged:
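Decay/rise ratio of calcium-flux fluorescence scored after 90 min exposure (37C) of donor 1434 iPSC cardiomyocytes to 0.2–100 uM (0.5% DMSO). Beat-cessation and severe-notch points removed; POD is EC05, a 5% rise over DMSO.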

The nature of experiment [18]: CCTE_Mundy_HCI_Cortical_NOG_NeuronCount: CCTE's Neurite Outgrowth Assay in rat cortical cells for Neuron Count, Mundy Lab (AID 2284236; active = hit-call score of the fitted dose curve at least 0.9, where 1 is the maximum;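 also: neurons counted by imaging betaIII-tubulin and Hoechst stained cortical cells; cells exposed to compound for about 48 hours before fixation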). The procedure, abridged: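 Read-out: neuron number by high-content imaging of betaIII-tubulin (Alexa Fluor-488) and Hoechst-labelled rat primary cortical cells.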
Experiment [19] in a line: CCTE_Mundy_HCI_hN2_NOG_NeuriteCount: CCTE's Neurite Outgrowth Assay in human hN2 cells for Neurite Count, Mundy Lab (AID 2284219; active = hit-call score of the fitted dose curve at least 0.9, where 1 is the maximum). The method, boiled down:
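In this morphology assay, hNP1-derived neurons received test chemical 2 h post-plating and were fixed two days later in warm paraformaldehyde/sucrose containing Hoechst 33342. Neurites, labelled by rabbit anti-βIII-tubulin (1:800) and Alexa Fluor-488 (1:500), were counted automatically.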

The nature of experiment [20]: UKN2_HCS_IMR90_cell_viability: Viability Assessment in the University of Konstanz (UKN) Leist Lab Neural Crest Cell Migration Assay in human induced IMR90 Pluripotent Stem Cells (UKN2) (AID 2284233).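 Also: cells exposed to compound for 24 h after a 24 h migration phase.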 The procedure, abridged:
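Viability read as calcein-AM fluorescence by high-content imaging, Hoechst co-stain, 30 min. Human iPSC (IMR90) neural crest cells had migrated 24 h into stopper-defined gaps before 24 h chemical exposure. Fitted bidirectionally relative to DMSO.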

Chain of Tumor necrosis factor (Homo sapiens) (P01375 whole entry, looked up): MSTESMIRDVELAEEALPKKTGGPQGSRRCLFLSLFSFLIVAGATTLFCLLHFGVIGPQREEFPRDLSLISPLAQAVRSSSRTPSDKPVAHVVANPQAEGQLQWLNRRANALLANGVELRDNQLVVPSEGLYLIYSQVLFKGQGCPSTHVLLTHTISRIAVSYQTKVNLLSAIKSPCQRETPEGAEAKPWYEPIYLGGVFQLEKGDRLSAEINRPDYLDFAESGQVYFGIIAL

With `NS(=O)(=O)C(F)(F)C(F)(F)C(F)(F)C(F)(F)C(F)(F)C(F)(F)C(F)(F)C(F)(F)F`, the outcome in [1], in experiment [3] and in experiment [5] was inactive. The AC50 in [2] is 23.8 µM (active) and 45.3 µM (active); in experiment [4], 44.5 µM (active) and 43.1 µM (active); in experiment [5] it was 46.5 µM (active); in experiment [6], 46.3 µM (active) and 25 µM (active); in experiment [7] it was 20.2 µM (active) and 26.5 µM (active); in [8], 22.6 µM (active).
As for `COc1ccc(O)c(C(C)(C)C)c1`, the call in experiment [9], in experiment [10], in experiment [11], in experiment [12] and in [13] was inactive.
On to `ClC1=C(Cl)[C@]2(Cl)[C@@H]3[C@@H]4C[C@@H]([C@H]5O[C@@H]45)[C@@H]3[C@@]1(Cl)C2(Cl)Cl`, for which the AC50 in [9] is 13.2 µM (active); in experiment [15], 50 µM (active); in experiment [11], 24 µM (active); in experiment [12], 25.2 µM (active); in [18] it was 21.7 µM (active). Further, the call in experiment [14], in [16] and in experiment [17] was inactive.
As for `Oc1c(Cl)c(Cl)c(Cl)c(Cl)c1Cl`, the result in experiment [1], in experiment [3], in experiment [4], in [5] and in experiment [6] was inactive. Moreover, the AC50 in experiment [2] is 27 µM (active); in [7], 2.41 µM (active); in experiment [8], 2.58 µM (active).
In the case of `O=C(O)C(F)(F)C(F)(F)C(F)(F)C(F)(F)C(F)(F)C(F)(F)C(F)(F)C(F)(F)C(F)(F)F`, the AC50 in experiment [1] was 5.95 µM (active); in experiment [3], 20.4 µM (active); in experiment [5], 37.8 µM (active); in experiment [7] it was 48.6 µM (active) and 44.7 µM (active); in experiment [8], 15.8 µM (active) and 18.9 µM (active). Besides, the result in experiment [1], in [2], in experiment [3], in experiment [4], in [5] and in experiment [6] was inactive.
As for `O=C(O)C(F)(F)C(F)(F)C(F)(F)C(F)(F)C(F)(F)F`, the result in experiment [1], in experiment [2], in experiment [3], in [4], in experiment [5] and in [6] was inactive. The result in experiment [7] and in experiment [8] was inactive.
As for `CCOP(=S)(OCC)SCSC(C)(C)C`, the AC50 was 79.7 µM (active) and 22.9 µM (active) in [9]; 22.5 µM (active) in [10]; 22.9 µM (active) in [11]; 68.1 µM (active) in [18]. Further, the compound was called inactive in experiment [19], in experiment [14], in experiment [15], in [10], in experiment [11] and in [12]. The result in experiment [20] was inactive.
Turning to `ClC1=C(Cl)[C@]2(Cl)[C@@H]3[C@@H](Cl)[C@H]4O[C@H]4[C@@H]3C1(Cl)C2(Cl)Cl`, the AC50 in [9] was 9.03 µM (active); in experiment [19], 13.2 µM (active); in experiment [14], 13.1 µM (active); in experiment [15], 5.59 µM (active); in experiment [11], 9.92 µM (active); in [12], 15.8 µM (active). The AC50 in [18] was 34.2 µM (active); in experiment [13] it was 9.79 µM (active). For the same compound, the call in [10] was inactive.
